Results from PubChem BioAssay (NCI).
Where “and” joins values, the source holds several entries; their conditions need not be identical. Equal entries are not always repeated. About 83,000 compounds went through this panel and 20% of them were active in at least one assay; those are over-represented in the sample as a whole.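 How to read the values: 0–100, growth inhibition (40 = 60% inhibited); 0, no net growth; -100 to 0, cell death (-40 = 40% of starting cells died; -100 = all dead).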 Calls of active or inactive are those of the source. Rule for the calls: active = growth percent below 10; inactive = the rest.

Assays:
Assay in all cases: NCI-60 one-dose screen, 48 h (100 = growth as untreated, 0 = no growth, -100 = all killed)
Details in all cases: 10 µM unless noted
NCI-H23 lung = tested on: NCI-H23 lung
NCI-H226 lung = tested on: NCI-H226 lung
NCI-H322M lung = tested on: NCI-H322M lung
HOP-62 NSCLC = tested on: HOP-62 NSCLC
NCI-H460 lung = tested on: NCI-H460 lung
HOP-92 NSCLC = tested on: HOP-92 NSCLC
NCI-H522 lung = tested on: NCI-H522 lung
A549/ATCC NSCLC = tested on: A549/ATCC NSCLC
786-0 renal = tested on: 786-0 renal
COLO 205 colon = tested on: COLO 205 colon
DU-145 prostate = tested on: DU-145 prostate
K-562 leukemia = tested on: K-562 leukemia
MALME-3M melanoma = tested on: MALME-3M melanoma
MDA-MB-231 breast = tested on: MDA-MB-231 breast
RXF 393 renal = tested on: RXF 393 renal
SF-268 CNS = tested on: SF-268 CNS
SF-295 CNS = tested on: SF-295 CNS
SF-539 CNS = tested on: SF-539 CNS
UACC-257 melanoma = tested on: UACC-257 melanoma
M14 melanoma = tested on: M14 melanoma

Structure (SMILES)	growth (NCI-H23 lung)	growth (NCI-H226 lung)	growth (NCI-H322M lung)	growth (HOP-62 NSCLC)	growth (NCI-H460 lung)	growth (HOP-92 NSCLC)	growth (NCI-H522 lung)	growth (A549/ATCC NSCLC)	growth (786-0 renal)	growth (COLO 205 colon)	growth (DU-145 prostate)	growth (K-562 leukemia)	growth (MALME-3M melanoma)	growth (MDA-MB-231 breast)	growth (RXF 393 renal)	growth (SF-268 CNS)	growth (SF-295 CNS)	growth (SF-539 CNS)	growth (UACC-257 melanoma)	growth (M14 melanoma)
COC(=O)c1nc(-c2ccccc2)oc1S(=O)(=O)N(C)CCO	90.9% (inactive)	90.8% (inactive)	94.6% (inactive)	103% (inactive)	105% (inactive)	41.7% (inactive)	32.7% (inactive)	91.2% (inactive)	57.9% (inactive)	48% (inactive)	65.4% (inactive)	22.2% (inactive)	69.6% (inactive)	78.3% (inactive)	64.8% (inactive)	92.3% (inactive)	104% (inactive)	68.7% (inactive)	63.8% (inactive)	41.1% (inactive)
CCOC(=O)C(=CCC(C)C)C(=O)OCC	93.1% (inactive)	93.4% (inactive)	104% (inactive)	89% (inactive)	106% (inactive)	89.3% (inactive)	104% (inactive)	104% (inactive)	95.9% (inactive)	116% (inactive)	99.3% (inactive)	125% (inactive)	120% (inactive)	99.6% (inactive)	113% (inactive)	94.9% (inactive)	120% (inactive)	95.7% (inactive)	110% (inactive)	95.7% (inactive)
CN1C(=O)N(C)C2(c3ccccc3)N(CC(=O)Nc3ccccc3O)C(=O)NC12c1ccccc1 (stereo not given)	101% (inactive)	90.7% (inactive)	100% (inactive)	102% (inactive)	106% (inactive)	107% (inactive)	86.2% (inactive)	109% (inactive)	103% (inactive)	110% (inactive)	110% (inactive)	101% (inactive)	107% (inactive)	101% (inactive)	113% (inactive)	96.5% (inactive)	101% (inactive)	96.4% (inactive)	125% (inactive)	105% (inactive)
COc1cc(F)c(/C=C/c2cc(/C=C/c3cc(OC)c(OC)cc3F)n(-c3cc(F)cc(F)c3)n2)cc1OC	-20.2% (active)	98.1% (inactive)	15.2% (inactive)	85.8% (inactive)	47% (inactive)	80.9% (inactive)	47.1% (inactive)	44.1% (inactive)	88.3% (inactive)	115% (inactive)	43.1% (inactive)	20.3% (inactive)	-6.11% (active)	54.9% (inactive)	85.6% (inactive)	34% (inactive)	54.2% (inactive)	83.4% (inactive)	24% (inactive)	-19.5% (active)
OCc1cc(CN2CCCCC2)c(O)c2ncccc12	75.8% (inactive)	67.5% (inactive)	25.9% (inactive)	35.8% (inactive)	20.7% (inactive)	71.9% (inactive)	80.7% (inactive)	57.8% (inactive)	57.9% (inactive)	47% (inactive)	49.5% (inactive)	55.5% (inactive)	62.8% (inactive)	49.5% (inactive)	73.8% (inactive)	48.2% (inactive)	60.6% (inactive)	54% (inactive)	77.8% (inactive)	36.2% (inactive)
COc1ccc(-c2ccc(-c3ccc(C(=N)N)cn3)o2)cc1Cl	69.3% (inactive)	81.4% (inactive)	77.2% (inactive)	67.5% (inactive)	0.593% (active)	36.4% (inactive)	59.5% (inactive)	21.2% (inactive)	-6.3% (active)	-72.6% (active)	46.5% (inactive)	-40.3% (active)	5.7% (active)	4.25% (active)	56.6% (inactive)	46.5% (inactive)	73.6% (inactive)	33% (inactive)	77.1% (inactive)	31.8% (inactive)
O=C(Nc1ccccc1C(=O)N/N=C(\c1ccccc1)c1ccccn1)c1ccccc1	24.9% (inactive)	18.1% (inactive)	29.1% (inactive)	9.93% (active)	-0.498% (active)	34.9% (inactive)	0.831% (active)	9.7% (active)	9.15% (active)	5.09% (active)	14.1% (inactive)	12.5% (inactive)	35.1% (inactive)	22.5% (inactive)	21.4% (inactive)	15.5% (inactive)	17.9% (inactive)	8.36% (active)	-10.4% (active)	-12.9% (active)
CC(=O)c1nn(-c2ccccc2)/c(=N/N=Cc2cn(-c3ccccc3)nc2-c2cc3ccccc3oc2=O)s1	109% (inactive)	105% (inactive)	93.2% (inactive)	101% (inactive)	117% (inactive)	94.7% (inactive)	95.6% (inactive)	102% (inactive)	105% (inactive)	117% (inactive)	107% (inactive)	98.5% (inactive)	104% (inactive)	82.6% (inactive)	111% (inactive)	104% (inactive)	103% (inactive)	99.6% (inactive)	108% (inactive)	97.4% (inactive)
CC/C=C\C/C=C\C[C@H](O)C/C=C1/C(=O)C=C[C@@H]1C/C=C\CCCC(=O)OC	-19.9% (active)	-48.3% (active)	10.6% (inactive)	-30.3% (active)	-40% (active)	-23% (active)	-52.3% (active)	-23.7% (active)	-60.6% (active)	-69.4% (active)	6.78% (active)	3.6% (active)	-5.8% (active)	-5.48% (active)	-58.2% (active)	8.53% (active)	-8.95% (active)	1.23% (active)	-13.9% (active)	-23% (active)
COc1ccc(C/C(C)=C(/c2ccc(OCCN3CCCCCC3)cc2)c2ccc(OC(=O)c3ccccc3)cc2)cc1	109% (inactive)	110% (inactive)	102% (inactive)	91.3% (inactive)	110% (inactive)	105% (inactive)	75.6% (inactive)	97.5% (inactive)	96.8% (inactive)	113% (inactive)	114% (inactive)	89.7% (inactive)	104% (inactive)	104% (inactive)	124% (inactive)	106% (inactive)	96.1% (inactive)	96.8% (inactive)	100% (inactive)	95.3% (inactive)
CCCc1cc(C(N)=S)ccn1	108% (inactive)	100% (inactive)	101% (inactive)	106% (inactive)	111% (inactive)	95.1% (inactive)	93.6% (inactive)	103% (inactive)	95.6% (inactive)	107% (inactive)	109% (inactive)	95.3% (inactive)	93.7% (inactive)	115% (inactive)	111% (inactive)	114% (inactive)	99.1% (inactive)	100% (inactive)	112% (inactive)	102% (inactive)
COc1cc(C=O)ccc1Oc1ccc([N+](=O)[O-])cc1[N+](=O)[O-]	95.6% (inactive)	99.9% (inactive)	104% (inactive)	94.2% (inactive)	104% (inactive)	78.8% (inactive)	94.3% (inactive)	88.4% (inactive)	102% (inactive)	108% (inactive)	110% (inactive)	97.3% (inactive)	114% (inactive)	104% (inactive)	111% (inactive)	102% (inactive)	108% (inactive)	107% (inactive)	90% (inactive)	102% (inactive)
COc1ccc(C(=O)c2ccc(OC)c(OC)c2OC)cc1	41.1% (inactive) and 40.7% (inactive)	62.8% (inactive) and 53.2% (inactive)	59% (inactive)	41.7% (inactive) and 25.5% (inactive)	20.1% (inactive) and 5.6% (active)	59.6% (inactive) and 41.5% (inactive)	11.2% (inactive) and 12.1% (inactive)	47% (inactive) and 41.3% (inactive)	74% (inactive) and 46.1% (inactive)	3.87% (active) and -14.7% (active)	25.9% (inactive) and 6.1% (active)	29.3% (inactive) and 14.6% (inactive)	51.5% (inactive) and 23.2% (inactive)	59.2% (inactive) and 48.2% (inactive)	9.82% (active) and 15.4% (inactive)	49.3% (inactive) and 42.7% (inactive)	13.2% (inactive) and -15.2% (active)	9.19% (active) and -30.5% (active)	48.6% (inactive) and 61% (inactive)	24.5% (inactive) and 16.9% (inactive)
